Records with an inconclusive call do not appear. Entries that show only a call come without a potency. Activity calls are given as the source filed them. The call rests on the fitted dose curve; in most records, active means well fitted inhibition curve with a large enough effect; inconclusive means small, poorly fitted or top-dose-only effect; inactive means flat fitted curve, though single readings scatter.
test: High Content Assay for Compounds that inhibit the Assembly of the Perinucleolar Compartment: PC3M Cytotoxicity; conditions: PC3M cells, ATPLite luminescence viability, 24 h; series mostly up to 46.1 µM
Summary of the method: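 ATPLite luminescent ATP readout after 24 h compound exposure at 37 C of PC3M-GFP reporter cells, 2000 per well. Compounds pinned as 23 nl of stock, in duplicate; controls camptothecin and DMSO.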

**Q.** With `Cc1ccccc1C(=O)NNC(=S)Nc1cccc(C(F)(F)F)c1` as the compound, how does the Potency read?
**A.** Its Potency is “inactive”.

**Q.** Which Potency does the source give for `COc1cccc(CNc2cccc3cccnc23)c1O` here?
**A.** Its Potency is “inactive”.

**Q.** With `COc1ccc2nc3sc(C(=O)NCCCN4CCc5ccccc5C4)cc3cc2c1` as the compound, how does the Potency read?
**A.** The Potency was 31.6 µM (active).

**Q.** For `O=C1C(Nc2ccccc2)=C/C(=N/S(=O)(=O)c2cccs2)c2ccccc21`, which Potency is on record?
**A.** The Potency was 15.8 µM (active).

**Q.** With `CCCSc1cc(N2CCN(C)CC2)nc(-c2ccc(OC)cc2)n1` as the compound, how does the Potency read?
**A.** The Potency was “inactive”.

**Q.** With `Cc1c(C#N)c(N)nc2c3c(sc12)NC(=O)CC3c1ccc(F)cc1` (configuration not stated) as the compound, how does the Potency read?
**A.** Its Potency is “inactive”.

**Q.** For `CC12CCC(C(=O)NC(c3ccccc3)c3ccccc3)(OC1=O)C2(C)C` (configuration not stated), which Potency is on record?
**A.** Its Potency is “inactive”.

**Q.** With `Cc1c(NC(=O)COC(=O)c2cc(-c3ccc(-c4ccccc4)cc3)nc3ccccc23)c(=O)n(-c2ccccc2)n1C` as the compound, how does the Potency read?
**A.** Its Potency is 5.01 µM (active).

**Q.** With `CCN=c1scc(-c2ccccc2)n1/N=C/c1ccccn1` as the compound, how does the Potency read?
**A.** Its Potency is 10 µM (active).

**Q.** Which Potency does the source give for `CC(=O)c1ccc(-n2c(SCC(=O)c3c[nH]c4ccccc34)nc3ccccc3c2=O)cc1` here?
**A.** Its Potency is “inactive”.

**Q.** For `Cc1cccc(C)c1Nc1c(-c2ccc(N3CCOCC3)cc2)nc2ncccn12`, which Potency is on record?
**A.** Its Potency is “inactive”.

**Q.** For `COc1cc(/C=N/NC(=O)c2ccc(CSc3nc4ccccc4[nH]3)cc2)cc(OC)c1OC`, which Potency is on record?
**A.** Its Potency is “inactive”.

**Q.** Which Potency does the source give for `O=C1C(=Cc2cccs2)C(=O)c2ccccc21` here?
**A.** The Potency was “inactive”.

**Q.** Which Potency does the source give for `Cc1cc(SC(C)C(=O)Nc2ncc(Cl)cc2Cl)nc2ccccc12` (configuration not stated) here?
**A.** Its Potency is 11.2 µM (active).

**Q.** Which Potency does the source give for `Cc1cccc(NC2=C/C(=N/S(=O)(=O)c3cccs3)c3ccccc3C2=O)c1` here?
**A.** Its Potency is 15.8 µM (active).

**Q.** With `O=c1[nH]cnc2c1C(c1ccccc1[N+](=O)[O-])c1c(nc[nH]c1=O)O2` as the compound, how does the Potency read?
**A.** The Potency was “inactive”.

**Q.** For `Cc1ccc(Cl)cc1N(CC(=O)N1CCCCCC1)S(C)(=O)=O`, which Potency is on record?
**A.** The Potency was “inactive”.

**Q.** Which Potency does the source give for `N=c1c2c(-c3ccccc3)c(-c3ccccc3)n(Cc3ccccc3)c2ncn1CCCO` here?
**A.** The Potency was “inactive”.

**Q.** With `Cc1cc(C)c(S(=O)(=O)/N=C2/C=C(Sc3ncn[nH]3)C(=O)c3ccccc32)cc1C` as the compound, how does the Potency read?
**A.** Its Potency is 14.1 µM (active).

**Q.** For `CCOC(=O)Cn1c(-c2nonc2NC(=O)c2ccccc2F)nc2ccccc21`, which Potency is on record?
**A.** Its Potency is 4.47 µM (active).

**Q.** With `Cc1ccc(NC2=C/C(=N/S(=O)(=O)c3cccs3)c3ccccc3C2=O)cc1` as the compound, how does the Potency read?
**A.** Its Potency is 14.1 µM (active).

**Q.** For `C/C(N)=C(/C#N)C(=O)COC(=O)c1cc(C)n(-c2ccc(F)cc2)c1C`, which Potency is on record?
**A.** Its Potency is 12.6 µM (active).

Source: PubChem BioAssay AID2733 (National Center for Advancing Translational Sciences (NCATS), 2010)
